# Values joined by “and” are separate entries in the source; they are usually repeats but may differ in a detail not shown here. Identical values can stand only once. Inconclusive results are not listed. Where a call stands in place of a potency, no number is given. Active and inactive are the calls of the source. Unless noted, calls come from the whole dose curve.
# Legend:
# [1] = molecular target: Glucocorticoid receptor (Homo sapiens) (UniProt P04150); experiment: qHTS assay for small molecule agonists of glucocorticoid receptor signaling (AID 588532; active = well fitted curve in the direction sought with a large enough effect in the signal ratio, with a control signal flat; the % refers to the signal ratio); conditions: HeLa MMTV-bla, beta-lactamase ratio, agonist, 18 h; stronger effect = higher value; percent of dexamethasone control, DMSO zero
# Summary of the method: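 MMTV-bla HeLa, beta-lactamase reporter; medium with 1% charcoal/dextran-stripped FBS; cpds up to 92 uM, 18 h, 37 C; CCF4 readout 460/530 nm; Hill fit → EC50, efficacy vs 0.1 uM dexamethasone = 100%.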
# [2] = molecular target: Glucocorticoid receptor (Homo sapiens) (UniProt P04150); experiment: qHTS assay for small molecule antagonists of glucocorticoid receptor signaling (AID 588533; active = well fitted inhibition curve with a large enough effect in the signal ratio, with a control signal flat, not every such curve was filed as active; the % refers to the signal ratio;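 note: cells stimulated with 2 nM dexamethasone as agonist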); conditions: HeLa MMTV-bla, GRE beta-lactamase ratio, antagonist mode, 18 h; series mostly up to 76.8 µM
# Summary of the method: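 Antagonist-mode qHTS: compound titrations added to GRE-bla HeLa cells, then dexamethasone 2 nM final; 18 h, 37 C. CCF4 FRET fluorescence normalized to dexamethasone and DMSO; IC50 from Hill fit.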
# [3] = qHTS assay for small molecule antagonists of peroxisome proliferator-activated receptor delta signaling (AID 588535; active = well fitted inhibition curve with a large enough effect in the signal ratio, with a control signal flat, not every such curve was filed as active; the % refers to the signal ratio;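 for max response: cells co-treated with a PPAR-delta agonist as stimulator during compound exposure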); conditions: HEK293T PPARd-UAS-bla, beta-lactamase FRET ratio, 18 h; 460 nm channel
# Summary of the method: (§1)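 Inhibition of PPAR-delta response element-driven beta-lactamase expression is measured in HEK293T cells exposed to a compound titration series for 18 hrs at 37 C. Half-maximal inhibition comes from Hill equation fitting.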
# [4] = molecular target: Peroxisome proliferator-activated receptor delta (Homo sapiens) (UniProt Q03181); experiment: as above; conditions: HEK293T PPARd-UAS-bla, beta-lactamase FRET ratio, 18 h; series mostly up to 76.7 µM
# Summary of the method: as §1
# [5] = molecular target: Peroxisome proliferator-activated receptor gamma (Homo sapiens) (UniProt P37231); experiment: qHTS assay for small molecule agonists of peroxisome proliferator-activated receptor gamma signaling (AID 588536; active = well fitted curve in the direction sought with a large enough effect in the signal ratio, with a control signal flat, not every such curve was filed as active; the % refers to the signal ratio); conditions: HEK293 PPARg-UAS-bla, beta-lactamase ratio, 16 h, percent of rosiglitazone response, DMSO as zero; series mostly up to 76.7 µM
# Summary of the method: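 Beta-lactamase reporter read-out: CCF4 fluorescence (ex 405, em 460/530 nm) after 2 h at RT. HEK293 GeneBLAzer cells were treated for 16 h at 37 C. Hill fits gave EC50 and efficacy versus 2 uM rosiglitazone (100%) and DMSO (0%).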
# [6] = molecular target: Peroxisome proliferator-activated receptor gamma (Homo sapiens) (UniProt P37231); experiment: qHTS assay for small molecule antagonists of peroxisome proliferator-activated receptor gamma signaling (AID 588537; active = well fitted inhibition curve with a large enough effect in the signal ratio, with a control signal flat, not every such curve was filed as active; the % refers to the signal ratio;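 note: reporter cells co-stimulated with 50 nM rosiglitazone agonist during compound treatment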); conditions: HEK293 PPARg-UAS-bla, beta-lactamase ratio, antagonist mode; series mostly up to 76.8 µM
# Summary of the method: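 Compounds are tested as concentration series for inhibition of rosiglitazone-driven (50 nM) reporter expression in GeneBLAzer PPAR-gamma-UAS-bla HEK293 cells. After 16 h at 37 C, CCF4 substrate is added for 2 h at room temperature and blue/green fluorescence is measured.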
# [7] = molecular target: Vitamin D3 receptor (Homo sapiens) (UniProt P11473); experiment: qHTS assay for small molecule antagonists of vitamin D receptor signaling (AID 588541); conditions: HEK293T VDR-UAS-bla, beta-lactamase ratio, antagonist mode; series mostly up to 76.7 µM;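 note: receptor activated by calcitriol during compound treatment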
# Summary of the method: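 VDR-UAS-bla HEK293T cells (2000/well, 2% charcoal-stripped FBS) were treated with titrated compounds plus 1-alpha,25-dihydroxyvitamin D3 (50 nM or 3 nM final) for 16 h at 37 C. CCF4 beta-lactamase fluorescence was read; Hill fits gave IC50.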
# [8] = molecular target: Vitamin D3 receptor (Homo sapiens) (UniProt P11473); experiment: qHTS assay for small molecule agonists of vitamin D receptor signaling (AID 588543); conditions: HEK293T VDR-UAS-bla, beta-lactamase ratio, 16 h; series mostly up to 76.8 µM
# Summary of the method: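 Agonist-mode beta-lactamase reporter: HEK293T VDR-UAS-bla cells in charcoal-stripped 2% FBS, compound series 16 h 37 C, CCF4 2 h RT. EC50 from Hill fit, scaled against DMSO and 50 nM calcitriol control.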
# [9] = qHTS assay for small molecule agonists of retinoid X receptor alpha signaling (AID 588544); conditions: HEK293T RXRa-UAS-bla, beta-lactamase reporter, 18 h; 530 nm emission
# [10] = molecular target: Retinoic acid receptor RXR-alpha (Homo sapiens) (UniProt P19793); experiment: as above; conditions: HEK293T RXRa-UAS-bla, beta-lactamase reporter, 18 h; series mostly up to 76.7 µM
# [11] = molecular target: Thyroid hormone receptor beta (Homo sapiens) (UniProt P10828); experiment: qHTS assay for small molecule agonists of thyroid hormone receptor beta signaling (AID 588545); conditions: TR-UAS-bla GripTite HEK 293, beta-lactamase ratio, agonist mode, 18 h, percent of T3 response, DMSO as zero; series mostly up to 76.7 µM
# Summary of the method: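 Agonist activity was read as beta-lactamase CCF4 fluorescence (405 ex, 460/530 em), scaled between DMSO (0%) and 10 nM T3 (100%), then Hill-fitted for EC50 and efficacy. HEK 293 TR-UAS-bla cells in 2% charcoal/dextran FBS medium were exposed 18 h at 37 C.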
# [12] = qHTS assay for small molecule antagonists of retinoid X receptor alpha signaling (AID 588546; active = well fitted inhibition curve with a large enough effect in the signal ratio, with a control signal flat, not every such curve was filed as active; the % refers to the signal ratio;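 note: cells stimulated with 9-cis-retinoic acid as agonist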); conditions: HEK293T RXRa-UAS-bla, beta-lactamase ratio, antagonist mode; measured here: W530 green channel, cytotoxicity proxy
# Summary of the method: (§2)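 Beta-lactamase reporter inhibition, read as CCF4 fluorescence ratio (ex 405, em 460/530 nm) after 2 h at RT. HEK293T UAS-bla cells, 2500/well, were stimulated with 9-cis-RA at 500 or 100 nM final alongside test compound for 18 h at 37 C.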
# [13] = molecular target: Thyroid hormone receptor beta (Homo sapiens) (UniProt P10828); experiment: qHTS assay for small molecule antagonists of thyroid hormone receptor beta signaling (AID 588547; active = well fitted inhibition curve with a large enough effect in the signal ratio, with a control signal flat, not every such curve was filed as active; the % refers to the signal ratio;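 note: cells stimulated with 0.4 nM T3 agonist during compound exposure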); conditions: TR-UAS-bla HEK293, beta-lactamase ratio, antagonist mode, 18 h
# Summary of the method: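 TR-UAS-bla GripTite HEK293 cells in 2% charcoal/dextran FBS medium were preincubated 4 h at 37 C, given compound (0.59 nM to 92 uM) plus 0.4 nM T3 (final) for 18 h, then CCF4 for 2 h at RT; Hill fit gave IC50.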
# [14] = qHTS assay for small molecule agonists of the antioxidant response element (ARE) signaling pathway (AID 651741; active = well fitted activation curve with a large enough effect in the signal ratio; the % refers to the signal ratio); conditions: HepG2 ARE-bla reporter, beta-lactamase FRET ratio, 16 h; series mostly up to 96 µM
# Summary of the method: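 Reporter: beta-lactamase under ARE, stably in HepG2. Exposure: 16 h, 37 C, compounds delivered in DMSO by pin tool after 5 h cell preincubation. Readout: FRET substrate fluorescence after 2 h at RT.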
# [15] = qHTS assay for small molecule activators of the p53 signaling pathway (AID 651743; active = well fitted activation curve with a large enough effect in the signal ratio, not every such curve was filed as active; the % refers to the signal ratio); conditions: HCT-116 p53RE-bla, beta-lactamase FRET ratio, 16 h; stronger effect = higher value
# Summary of the method: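 Agonist-mode quantitative HTS in HCT-116 cells carrying a p53-response-element beta-lactamase reporter; 16 h compound treatment at 37 C, then FRET substrate loading for 2 h at room temperature and fluorescence read.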
# [16] = qHTS assay for small molecule disruptors of the mitochondrial membrane potential - 1 hr assay (AID 651754); conditions: series mostly up to 92.2 µM; note: nearly all actives have a fitted effect of over 35% in size
# Summary of the method: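 Loss of mitochondrial potential shifts the cationic dye from red mitochondrial aggregates to green cytoplasmic monomers. Cells (HepG2) are treated with compound for 1 hr before a 30 min dye incubation at 37C.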
# [17] = molecular target: Bile acid receptor (Homo sapiens) (UniProt Q96RI1); experiment: qHTS assay for small molecule antagonists of farnesoid X receptor signaling (AID 588526); conditions: HEK293T FXR-UAS-bla, beta-lactamase ratio, antagonist mode; series mostly up to 76.7 µM
# Summary of the method: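 Concentration-response titrations were fitted to the Hill equation for half-maximal inhibition and maximal response, with data normalised to 50 uM chenodeoxycholic acid and DMSO control wells. Cells: FXR-UAS-bla HEK293T, dialyzed FBS.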
# [18] = molecular target: Retinoic acid receptor RXR-alpha (Homo sapiens) (UniProt P19793); experiment: qHTS assay for small molecule antagonists of retinoid X receptor alpha signaling (AID 588546); conditions: HEK293T RXRa-UAS-bla, beta-lactamase ratio, antagonist mode;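 note: cells stimulated with 9-cis-retinoic acid as agonist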
# Summary of the method: as §2
# [19] = molecular target: Voltage-gated inwardly rectifying potassium channel KCNH2 (Homo sapiens) (UniProt Q12809); experiment: qHTS Assay for Small Molecule Inhibitors of the Human hERG Channel Activity (AID 588834; active = well fitted inhibition curve with a large enough effect;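 note: top concentration of the series differs between compounds; lower thallium flux fluorescence means stronger hERG block; nearly all actives have a fitted effect of over 50% in size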); conditions: U2OS BacMam hERG, FluxOR thallium flux fluorescence; series mostly up to 92.2 µM
# Summary of the method: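 hERG block measured as reduced thallium-dye (FluxOR) fluorescence after stimulation buffer addition, read over 2 min. Cells were hERG-BacMam-transduced U2OS exposed to compound ~10 min […]; concentration-response fitted with Hill equation for AC50.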
# [20] = qHTS assay for small molecule activators of the nuclear factor-kappa B (NF-kB) signaling pathway (AID 651749; active = well fitted activation curve with a large enough effect in the signal ratio; the % refers to the signal ratio); conditions: NF-kB-bla ME-180 cells, beta-lactamase FRET ratio, 16 h; stronger effect = higher value
# Summary of the method: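 Human ME-180 cervical cells with an NF-kB-bla construct; compounds added via 23 nL pin transfer, DMSO as vehicle; incubation 16 hr. Reporter activity measured by FRET disruption.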
# Chain of Bile acid receptor (Homo sapiens) (Q96RI1 whole entry, looked up): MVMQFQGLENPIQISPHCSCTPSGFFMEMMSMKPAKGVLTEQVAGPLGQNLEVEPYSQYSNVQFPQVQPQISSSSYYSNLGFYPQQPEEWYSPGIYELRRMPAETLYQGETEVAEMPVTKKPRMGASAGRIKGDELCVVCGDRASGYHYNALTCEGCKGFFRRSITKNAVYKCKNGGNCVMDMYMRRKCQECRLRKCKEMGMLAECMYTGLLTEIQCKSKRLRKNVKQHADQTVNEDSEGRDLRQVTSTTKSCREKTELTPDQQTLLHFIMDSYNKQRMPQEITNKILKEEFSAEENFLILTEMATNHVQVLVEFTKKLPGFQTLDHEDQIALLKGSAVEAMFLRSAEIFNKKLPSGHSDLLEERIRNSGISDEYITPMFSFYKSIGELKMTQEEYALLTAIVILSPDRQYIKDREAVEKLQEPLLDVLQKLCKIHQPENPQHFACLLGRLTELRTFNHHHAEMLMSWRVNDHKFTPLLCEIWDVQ
# Chain of Retinoic acid receptor RXR-alpha (Homo sapiens) (P19793 whole entry, looked up): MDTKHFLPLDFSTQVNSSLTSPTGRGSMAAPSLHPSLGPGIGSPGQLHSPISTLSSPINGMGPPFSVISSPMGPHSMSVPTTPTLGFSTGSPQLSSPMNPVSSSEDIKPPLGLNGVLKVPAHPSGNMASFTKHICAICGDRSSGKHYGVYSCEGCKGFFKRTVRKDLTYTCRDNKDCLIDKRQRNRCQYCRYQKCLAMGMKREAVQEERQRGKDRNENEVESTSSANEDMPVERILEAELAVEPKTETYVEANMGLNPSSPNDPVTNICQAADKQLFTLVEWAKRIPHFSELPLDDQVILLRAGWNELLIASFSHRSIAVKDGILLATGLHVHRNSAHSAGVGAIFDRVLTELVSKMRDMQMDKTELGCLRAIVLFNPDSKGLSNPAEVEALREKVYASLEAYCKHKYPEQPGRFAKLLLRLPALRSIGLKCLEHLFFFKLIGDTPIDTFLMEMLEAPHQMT
# Chain of Vitamin D3 receptor (Homo sapiens) (P11473 whole entry, looked up): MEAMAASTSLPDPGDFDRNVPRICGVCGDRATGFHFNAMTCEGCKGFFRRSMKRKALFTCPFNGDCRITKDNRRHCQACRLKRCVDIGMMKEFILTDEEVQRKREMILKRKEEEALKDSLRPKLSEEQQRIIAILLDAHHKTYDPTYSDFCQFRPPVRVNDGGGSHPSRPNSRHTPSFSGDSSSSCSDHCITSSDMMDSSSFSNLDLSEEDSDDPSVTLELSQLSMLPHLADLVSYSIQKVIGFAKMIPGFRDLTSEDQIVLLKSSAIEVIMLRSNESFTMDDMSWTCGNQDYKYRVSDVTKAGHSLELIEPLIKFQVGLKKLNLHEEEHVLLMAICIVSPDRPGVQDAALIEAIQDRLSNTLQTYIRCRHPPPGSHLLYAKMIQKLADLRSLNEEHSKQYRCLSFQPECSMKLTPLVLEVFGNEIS
# Chain of Voltage-gated inwardly rectifying potassium channel KCNH2 (Homo sapiens) (Q12809 whole entry, looked up): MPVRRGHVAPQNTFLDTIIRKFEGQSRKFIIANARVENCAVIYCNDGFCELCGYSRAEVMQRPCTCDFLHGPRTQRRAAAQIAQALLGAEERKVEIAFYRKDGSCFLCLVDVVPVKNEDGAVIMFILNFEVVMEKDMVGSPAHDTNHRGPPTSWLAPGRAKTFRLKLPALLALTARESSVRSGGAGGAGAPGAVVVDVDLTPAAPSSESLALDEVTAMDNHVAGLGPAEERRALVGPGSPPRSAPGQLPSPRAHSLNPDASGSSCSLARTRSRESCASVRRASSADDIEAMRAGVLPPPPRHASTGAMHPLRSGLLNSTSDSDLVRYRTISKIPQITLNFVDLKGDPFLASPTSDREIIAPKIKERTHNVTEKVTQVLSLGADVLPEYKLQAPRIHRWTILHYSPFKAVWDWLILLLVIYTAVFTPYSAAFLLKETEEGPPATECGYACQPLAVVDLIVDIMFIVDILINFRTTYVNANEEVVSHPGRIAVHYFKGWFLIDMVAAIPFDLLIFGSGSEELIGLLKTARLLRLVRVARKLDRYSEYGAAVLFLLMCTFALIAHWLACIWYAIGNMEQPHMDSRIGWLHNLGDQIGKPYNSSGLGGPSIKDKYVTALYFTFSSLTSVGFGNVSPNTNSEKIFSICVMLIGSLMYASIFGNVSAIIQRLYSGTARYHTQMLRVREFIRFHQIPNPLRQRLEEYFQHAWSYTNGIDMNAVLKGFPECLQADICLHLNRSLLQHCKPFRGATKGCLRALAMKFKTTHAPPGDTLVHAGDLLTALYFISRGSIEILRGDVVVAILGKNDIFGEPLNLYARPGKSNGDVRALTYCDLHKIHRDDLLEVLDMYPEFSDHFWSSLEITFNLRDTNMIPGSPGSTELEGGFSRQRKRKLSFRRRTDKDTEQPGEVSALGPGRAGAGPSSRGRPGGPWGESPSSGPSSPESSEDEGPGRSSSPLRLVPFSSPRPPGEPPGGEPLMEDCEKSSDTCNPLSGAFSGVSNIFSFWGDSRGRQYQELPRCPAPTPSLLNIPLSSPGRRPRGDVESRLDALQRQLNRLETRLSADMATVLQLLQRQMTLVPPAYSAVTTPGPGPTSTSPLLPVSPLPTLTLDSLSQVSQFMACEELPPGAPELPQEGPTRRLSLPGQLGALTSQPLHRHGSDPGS
# Chain of Glucocorticoid receptor (Homo sapiens) (P04150 whole entry, looked up): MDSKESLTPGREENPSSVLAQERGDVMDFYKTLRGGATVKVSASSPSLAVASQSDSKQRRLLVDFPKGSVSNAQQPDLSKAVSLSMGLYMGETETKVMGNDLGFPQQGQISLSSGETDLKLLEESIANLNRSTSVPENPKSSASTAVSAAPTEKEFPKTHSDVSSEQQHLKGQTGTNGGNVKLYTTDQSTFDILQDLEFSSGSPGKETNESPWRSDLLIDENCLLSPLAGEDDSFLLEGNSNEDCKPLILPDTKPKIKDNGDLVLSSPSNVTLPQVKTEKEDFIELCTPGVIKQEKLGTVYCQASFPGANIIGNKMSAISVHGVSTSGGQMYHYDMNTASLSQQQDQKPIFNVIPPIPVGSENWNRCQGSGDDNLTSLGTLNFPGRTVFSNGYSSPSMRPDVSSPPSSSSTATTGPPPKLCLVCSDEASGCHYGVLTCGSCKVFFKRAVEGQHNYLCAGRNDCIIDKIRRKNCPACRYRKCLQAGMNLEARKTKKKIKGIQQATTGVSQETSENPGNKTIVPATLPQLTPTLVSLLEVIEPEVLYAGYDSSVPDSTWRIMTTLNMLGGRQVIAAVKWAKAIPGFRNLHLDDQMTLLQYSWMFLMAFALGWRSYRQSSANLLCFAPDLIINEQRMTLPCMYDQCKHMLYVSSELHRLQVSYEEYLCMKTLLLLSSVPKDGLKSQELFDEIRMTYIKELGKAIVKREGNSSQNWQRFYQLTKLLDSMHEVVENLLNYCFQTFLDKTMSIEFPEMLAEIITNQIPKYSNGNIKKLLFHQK
# Chain of Thyroid hormone receptor beta (Homo sapiens) (P10828 whole entry, looked up): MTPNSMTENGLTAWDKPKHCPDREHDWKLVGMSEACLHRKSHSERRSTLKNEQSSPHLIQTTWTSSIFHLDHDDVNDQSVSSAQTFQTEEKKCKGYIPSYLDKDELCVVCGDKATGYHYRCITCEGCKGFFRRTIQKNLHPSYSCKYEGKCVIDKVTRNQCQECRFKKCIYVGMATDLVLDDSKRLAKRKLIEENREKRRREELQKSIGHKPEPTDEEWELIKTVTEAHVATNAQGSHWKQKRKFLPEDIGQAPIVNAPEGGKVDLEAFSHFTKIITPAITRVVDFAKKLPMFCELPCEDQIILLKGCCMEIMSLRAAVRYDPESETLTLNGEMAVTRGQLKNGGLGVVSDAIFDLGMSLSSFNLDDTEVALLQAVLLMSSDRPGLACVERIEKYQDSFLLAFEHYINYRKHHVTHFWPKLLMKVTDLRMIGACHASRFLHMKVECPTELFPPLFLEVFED
# Chain of Peroxisome proliferator-activated receptor gamma (Homo sapiens) (P37231 whole entry, looked up): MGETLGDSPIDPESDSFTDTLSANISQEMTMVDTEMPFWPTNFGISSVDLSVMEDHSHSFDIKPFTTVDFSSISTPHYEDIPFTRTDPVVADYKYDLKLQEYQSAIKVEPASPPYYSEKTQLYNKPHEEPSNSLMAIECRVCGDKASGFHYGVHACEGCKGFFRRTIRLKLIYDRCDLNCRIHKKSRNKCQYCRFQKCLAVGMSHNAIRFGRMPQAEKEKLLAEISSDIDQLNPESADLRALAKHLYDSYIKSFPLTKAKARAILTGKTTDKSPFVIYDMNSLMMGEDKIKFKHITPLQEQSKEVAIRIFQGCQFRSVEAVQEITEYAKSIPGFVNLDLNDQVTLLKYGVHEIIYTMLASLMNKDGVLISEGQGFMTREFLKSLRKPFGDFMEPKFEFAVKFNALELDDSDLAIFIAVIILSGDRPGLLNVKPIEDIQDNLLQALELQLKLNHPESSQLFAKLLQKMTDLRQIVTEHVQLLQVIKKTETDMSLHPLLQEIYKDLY
# Chain of Peroxisome proliferator-activated receptor delta (Homo sapiens) (Q03181 whole entry, looked up): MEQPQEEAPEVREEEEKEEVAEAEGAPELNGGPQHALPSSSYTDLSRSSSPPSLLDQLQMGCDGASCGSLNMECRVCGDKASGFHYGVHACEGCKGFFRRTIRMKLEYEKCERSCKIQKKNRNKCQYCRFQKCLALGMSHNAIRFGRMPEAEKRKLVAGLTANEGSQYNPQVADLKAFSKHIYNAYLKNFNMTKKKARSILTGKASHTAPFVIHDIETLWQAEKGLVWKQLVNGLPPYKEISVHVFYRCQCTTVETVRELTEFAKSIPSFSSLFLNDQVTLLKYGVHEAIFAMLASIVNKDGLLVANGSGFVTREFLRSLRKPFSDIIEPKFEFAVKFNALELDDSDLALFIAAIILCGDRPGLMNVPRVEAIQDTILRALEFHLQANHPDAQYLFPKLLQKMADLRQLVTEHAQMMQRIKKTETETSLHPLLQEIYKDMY
Structure (SMILES),activation [1],outcome [2],max response [3],Potency [4],outcome [5],outcome [6],outcome [7],outcome [8],max response [9],outcome [10],outcome [11],max response [12],activity change % (negative = inhibition) [13],Potency [14],activation [15],Potency [16],outcome [17],max response [18],Potency [19],activation [20]
CC(C=O)Cc1ccc(C(C)(C)C)cc1 (stereo unspecified),-5.34% (inactive),inactive,41.6%,inactive,inactive,inactive,inactive,inactive,-4.78% and -12.5%,inactive,inactive,2.84% and -3.45%,4.73% (inactive) and 0.44% (inactive),inactive,3.13% (inactive) and -1.47% (inactive),inactive,,,,
NC=O,,,,,inactive,,inactive,,4.7%,inactive,inactive,-9.34%,21.1% (inactive),inactive,,inactive,inactive,-7.48% (inactive),inactive,-0.435% (inactive)
O=C(O)c1ccc(C(=O)O)cc1,6.51% (inactive) and -2.73% (inactive),inactive,14.5% and 21.9%,inactive,inactive,inactive,inactive,inactive,-16.5% and -21.7%,inactive,inactive,-3.66% and -13.6%,-2.68% (inactive) and 4.87% (inactive),inactive,-0.449% (inactive) and 6.06% (inactive),inactive,,1.97% (inactive) and -1.47% (inactive),inactive,0.423% (inactive) and -1.36% (inactive)
CCc1ccccc1O,4.35% (inactive),inactive,-32.1%,inactive,inactive,inactive,,inactive,-12.3%,inactive,inactive,-5.98%,,,,inactive,,5.77% (inactive),inactive,0.236% (inactive)
Cc1ccccc1C#N,,,-5.92%,inactive,inactive,,inactive,,-8.62%,inactive,inactive,-10.7%,4.81% (inactive),inactive,-0.804% (inactive),inactive,inactive,15.6% (inactive),inactive,
O=Cc1ccc(CO)o1,,,,,inactive,,,inactive,-13.3%,inactive,,0.176%,7.62% (inactive),,-2.06% (inactive),inactive,inactive,8.3% (inactive),inactive,
O=C(O)CNC(=O)c1ccc([N+](=O)[O-])cc1,,,53.5%,inactive,inactive,,inactive,inactive,0.246%,inactive,inactive,-9.96%,4.89% (inactive),inactive,-1.97% (inactive),inactive,inactive,,inactive,0.89% (inactive)
CC(=O)c1ccccn1,,,-20.6%,inactive,inactive,,inactive,,-4.17%,inactive,inactive,-3.87%,-7.89% (inactive),inactive,-1.74% (inactive),inactive,inactive,-5.68% (inactive),inactive,-1.25% (inactive)
